Results as given in PubChem BioAssay (NCI).
Compounds without any hit were thinned out: in the full panel of roughly 83,000, 20% have a hit.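 Note: values are percent growth. 100 is the growth of untreated cells, values between 100 and 0 indicate rising inhibition; between -100 and 0 indicates cell death.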 Calls of active or inactive are those of the source.

The compounds below were run on MCF7 breast (assay: NCI-60 one-dose screen, 48 h (100 = growth as untreated, 0 = no growth, -100 = all killed)). Conditions: 10 µM unless noted.
Method: Growth inhibition of the MCF7 human tumor cell line is measured as a screen for anti-cancer activity. Cells are grown in 96 well plates and exposed to the test compound for 48 hours. Compounds are tested at a single concentration, which is 10^-5 M for most compounds. The reported endpoint is percent growth (GI% or GIPRCNT), where numbers from 0 - 100% represent growth inhibition, and numbers from -100% - 0 represent cell death. For example, a value of 40 represents 60% growth inhibition. A value of 0 means no net growth occurred over the course of the experiment. A value of -40 indicates 40% of cells at the beginning of the experiment died by the end of the experiment. A value of -100 means all cells are dead at the end of the experiment.
NCI-60 Human Tumor Cell Lines Screen was performed using the standard one-dose NCI protocol, which is described in more detail at https://dtp.cancer.gov/discovery_development/nci-60/default.htm.
Compounds with GIPRCNT values below 10 were considered active. Activity score was based on GIPRCNT using the following formula: […]
Score is 0 for GIPRCNT values of 100 or above, 50 for GIPRCNT values of 0, and 100 for GIPRCNT values of -100.

Structure (SMILES) | growth
O=C1C=CC(=O)N1c1ccccc1N1C(=O)C=CC1=O | 97.1% (inactive)
Cc1ccc(/C=C(/C#N)n2nnc3ncccc32)cc1 | 14.5% (inactive)
CC1=C([Se]CC(OC(=O)[C@@H](CSSC(C)(C)C)NC(=O)C(C)(C)C)C(=O)NCCCCCC(=O)OCc2ccccc2)C(=O)c2ccccc2C1=O (stereo not given in full) | 30.3% (inactive)
c1ccc2c(-c3nc4ccccc4[nH]3)cccc2c1 | 17.2% (inactive)
COCCCNS(=O)(=O)c1ncnc2nc[nH]c12 | 112% (inactive)
BrC1CC(Br)c2c1c1c(c3c2C(Br)CC3Br)C(Br)CC1Br (stereo not given) | 49.6% (inactive)
N#Cc1c(-c2ccccc2)cc(-c2ccccc2)n(CCC(=O)O)c1=O | 35% (inactive)
C=CCNC(=O)/C(=C/c1cccc([N+](=O)[O-])c1)NC(=O)c1ccccc1 | 101% (inactive)
C(#Cc1ccccc1C#Cc1ccccn1)c1ccc(OCCCCCCOc2ccc(C#Cc3ccccc3C#Cc3ccccn3)cc2)cc1 | 21.1% (inactive)
O=C(NC1CCCCC1)c1ccc(Nc2ncnc3c2cnn3-c2ccccc2)cc1 | 82.8% (inactive)
COc1ccc(-c2cc(-c3nnc(SCC(=O)Nc4ccc(C(C)=O)cc4)n3-c3ccccc3)c3ccccc3n2)cc1OC | 95.2% (inactive)
COc1ccc([N+](=O)[O-])c(S(=O)(=O)c2ccc(Cl)cc2)n1 | 18.1% (inactive)
Clc1ccc(C2=NN(c3ccc(Cl)cc3)C(c3cccc(Nc4ccnc5cc(Cl)ccc45)c3)C2)cc1 (stereo not given) | 81.9% (inactive)
NC(=NCCCCCCN=C(N)/N=C(\N)Nc1ccc(Cl)cc1)/N=C(\N)Nc1ccc(Cl)cc1 | 7.79% (active)
Cc1nn(-c2ccccc2)c2nc(N)c(C3=NCCO3)nc12 | 83.6% (inactive)
COC(=O)C1CCN(S(=O)(=O)c2ccc(-c3ccccc3)cc2)CC1 | 99.7% (inactive)
CC(NC(=O)Oc1cccc2ccccc12)c1ccccc1 (stereo not given) | 87.8% (inactive)
COc1ccc2ncccc2c1Cc1c(OC)ccc2ncccc12 | 57% (inactive)
COc1ccc(-c2ccc(O)c(C(=O)/C=C/c3cc(OC)c(OC)c(OC)c3)c2)cc1 | 64.2% (inactive)
CCCCCN1C(=O)CCC1=O | 98.4% (inactive)

Structure (SMILES) | growth
Cc1cc2c(cc1C)[n+](Cc1ccc3ccccc3n1)cn2Cc1ccc2ccccc2n1 | 7.12% (active)
O=C(O)C1CCN(S(=O)(=O)c2ccc(-c3ccccc3)cc2)CC1 | 101% (inactive)
CS(=O)(=O)N1CCN(Cc2cc3nc(-c4cccc5[nH]ncc45)nc(N4CCOCC4)c3s2)CC1 (tested in a mixture with another compound) | 6.96% (active)
CCSc1nc(-c2cccs2)n2nc(-c3ccco3)cc2n1 | 32.9% (inactive)
O=C(CSc1ncc(-c2ccccc2)n1-c1ccccc1)Nc1ccc(-c2nc3ccccc3s2)cc1 | 31.2% (inactive)
NS(=O)(=O)c1ccc(N2CC(c3nc4ccccc4[nH]3)CC2=O)cc1 (stereo not given) | 94.9% (inactive)
O=[N+]([O-])c1ccc(NS(=O)(=O)c2ccc(Cl)c(Cl)c2)cc1 | 79.7% (inactive)
CSc1nc(N)c2c(n1)N(C)C=NS2(=O)=O | 102% (inactive)
CC1CN(CC(O)c2ccc(Br)cc2)CCO1 (stereo not given) | 105% (inactive)
c1ccc(-c2oc(-c3ccccc3)c3ccccc23)cc1 | 122% (inactive)
Nc1nc2c(nnn2Cc2ccc(Cl)c(Cl)c2)c(=O)[nH]1 | 93.7% (inactive)
COc1cc(/C=C\C(C)=N\Nc2ccccc2)ccc1O | 82.4% (inactive)
COc1ccc2nc(-c3ccc(Cl)cc3)cc(-c3nnc(SCC(=O)Nc4ccc(C(C)=O)cc4)n3-c3ccccc3)c2c1 | 100% (inactive)
Cc1ccc(S(=O)(=O)N2CCN(C(=O)CSc3nc4ccc(C)cc4[nH]3)CC2)cc1 | 98.3% (inactive)
COc1ccc2cc(-c3nc4ccccc4[nH]3)c(=O)oc2c1 | 89.3% (inactive)
CC(=O)Nc1ccc(C(=O)COc2cccc(/C=C3\CCc4ccccc4C3=O)c2)cc1 | 19.6% (inactive)
Cc1cc2c(cc1C)[n+](Cc1ccc3ccccc3c1)cn2Cc1ccc2ccccc2c1 | -67.7% (active)
Nc1nc(Nc2ccccc2SSc2ccccc2Nc2nc(N)nc(-c3cccc(Cl)c3)n2)nc(-c2cccc(Cl)c2)n1 | 82.8% (inactive)
COc1ccc(/C=C2\CCc3ccccc3C2=O)cc1 | 85.7% (inactive)
Cc1ccc2nc(-c3ccc(N(C)C)c(Br)c3)cn2c1 | 76.8% (inactive)
